# Data taken from publication PMC6792352, “Limited Chemical Structural Diversity Found to Modulate Thyroid Hormone Receptor in the Tox21 Chemical Library” (Environmental Health Perspectives, 2019).
# Where a name gives a salt, the structure may show the parent alone.
# Test system: thyroid hormone receptor (endogenous TRα and TRβ)
# Set-up: species or system GH3-TRE-Luc (rat pituitary); GH3-TRE-Luc luciferase reporter, antagonist mode against 1 nM T3, loss of signal, qHTS
# Settings: antagonist mode, 1 nM T3, no GH3 cytotoxicity hit, read-out: Average AC50 (uM) GH3-TRE-Antag
row,SMILES,AC50 [µM]
1,COP(=S)(OC)Oc1nc(Cl)c(Cl)cc1Cl [Chlorpyrifos-methyl],78.8
2,CC(C)(C)c1ccccc1OP(=O)(Oc1ccccc1)Oc1ccccc1 [tert-Butylphenyl diphenyl phosphate],88.4
3,CCOP(=S)(OCC)Oc1cnc2ccccc2n1 [Quinalphos],55.1
4,CCN(CC)C(=O)[C@@H]1C=C2c3cccc4[nH]cc(c34)C[C@H]2N(C)C1 [Lysergide],> 50
5,CC(C)CC(N(C)C)C1(c2ccc(Cl)cc2)CCC1 (centres unmarked) [Sibutramine hydrochloride],29.8
6,C[C@]12CC[C@H]3[C@@H](CCC4=CC(=O)CC[C@@]43C)[C@@H]1CC[C@@H]2OC(=O)CCc1ccccc1 [Testosterone 17-phenylpropionate],30
7,NC(=S)Nc1ccccc1 [1-Phenyl-2-thiourea],43.9
8,COC1=CC=C2[C@H]3Cc4ccc(OC)c5c4[C@@]2(CCN3C)[C@H]1O5 [Thebaine],> 20
9,CCCSP(=O)(OCC)Oc1ccc(Br)cc1Cl (centres unmarked) [Profenofos],> 50
10,OC(c1ccccc1)(c1ccccc1)C1CCNCC1 [Azacyclonol],10.4
11,Cc1ccc2c(c1)[C@]13CCCC[C@@H]1[C@H](C2)N(C)CC3 [Dimemorfan phosphate],42.3
12,CCOP(=S)(OCC)SCSC(C)(C)C [Terbufos],85
13,COP(=O)(OC)O/C(=C\Cl)c1cc(Cl)c(Cl)cc1Cl [Z-Tetrachlorvinphos],37.7
14,"C[C@]12CCC(=O)C=C1CC[C@@H]1[C@@H]2CC[C@]2(C)C(=O)CC[C@@H]12 [4-Androstene-3,17-dione]",> 50
15,CCOP(=O)(OCC)O/C(=C\Cl)c1ccc(Cl)cc1Cl [Chlorfenvinphos],> 50
16,C[C@]12CC[C@H]3[C@@H](CCC4=CC(=O)CC[C@@]43C)[C@@H]1CC[C@H]2O [Epitestosterone],38.7

row,SMILES,AC50 [µM]
1,"COc1cc(CC(C)N)cc2c1OCO2 (centres unmarked) [1-(7-Methoxy-1,3-benzodioxol-5-yl)propan-2-amine hydrochloride]",48.3
2,COc1ccc2c(c1)[C@]13CCCC[C@@H]1[C@H](C2)N(C)CC3 [Dextromethorphan hydrobromide monohydrate],21.1
3,CCOP(=S)(OCC)Oc1ccc2c(C)c(Cl)c(=O)oc2c1 [Coumaphos],> 50
4,CC(C)=CCN1CC[C@]2(C)c3cc(O)ccc3C[C@H]1[C@H]2C [(+)-Pentazocine succinate],37.2
5,"O=[N+]([O-])c1cccc2cccc([N+](=O)[O-])c12 [1,8-Dinitronaphthalene]",49.5
6,CC(C)=CC1C(C(=O)OCN2C(=O)C3=C(CCCC3)C2=O)C1(C)C (centres unmarked) [Tetramethrin],> 50
7,COP(=O)(OC)OC(=CCl)c1cc(Cl)c(Cl)cc1Cl [Tetrachlorovinphos],27.1
8,C[C@]12CC[C@H]3[C@@H](CCC4=CC(=O)CC[C@@]43C)[C@@H]1CC[C@@H]2O [Testosterone],59
9,CCC1COC(Cn2cncn2)(c2ccc(Cl)cc2Cl)O1 (centres unmarked) [Etaconazole],36.8
10,COP(=S)(OC)Oc1ccc(S(=O)(=O)N(C)C)cc1 [Famphur],> 50
11,CNP(=O)(OC)Oc1ccc(C(C)(C)C)cc1Cl (centres unmarked) [Crufomate],52.9
12,N#CSCc1ccccc1 [Benzyl thiocyanate],56.4
13,O=C(Nc1ccccc1)Nc1cnns1 [Thidiazuron],76.7
14,"Oc1ccc(Cl)c(Cl)c1 [3,4-Dichlorophenol]",59.5
15,CCN(CC)c1nc(C)cc(OP(=S)(OC)OC)n1 [Pirimiphos-methyl],57.1
16,"Oc1ccc(Cl)c(Cl)c1Cl [2,3,4-Trichlorophenol]",87.3
